PubChem BioAssay (Tox21)
Calls of active or inactive are those of the source. Calls come from the whole dose curve; as a rule, active = well fitted curve in the direction sought with a large enough effect in the repeat runs; inconclusive = weak or mixed curves; inactive = flat fitted curve, though single readings scatter.

Test: qHTS assay to test for compound auto fluorescence at 535 nm (green) in HepG2 cell free culture (AID 720686)
Conditions: Cell-free medium, green autofluorescence 485/535 nm; series mostly up to 91.3 µM; fluorescence, % of fluorescein control: at the top concentration
From the text: U.S. Tox21 Program National Center for Advancing Translational Sciences [NCATS] NIH Chemical Genomics Center [NCGC] U.S. Environmental Protection Agency [EPA] National Institutes of Environmental Health Sciences [NIEHS] National Toxicology Program [NTP] U.S. Food and Drug Administration [FDA] Tox21 Assay Overview: Compound auto fluorescence often interferes with screening of the compound library against various biological targets and signaling pathways. Some of these compounds may have fluorophoric properties. Such properties may interfere with the assay outputs resulting in false positives and/or negatives. To decrease such complications and ensure the compound activities are relevant in terms of biological response, the Tox21 10K compound library was screened for auto fluorescence. From the fluorophores used as reporter signals in our screening assays, the auto fluorescence equivalencies of compounds against three fluorophores have been evaluated: Triamterene, Fluorescein and Rose Bengal sodium for blue, green and red fluorescence, respectively. The fluorescence intensities were measured using Excitation/Emission wavelengths at 405/460nm, 485/535nm and 540/590nm for blue, green and red labels, respectively. This assay includes the green fluorescence data.
Tox21 Assay Protocol Summary: 5 uL of culture medium (MEM containing 10% FBS) per well was dispensed into black wall/clear bottom 1536-well plates using a Multidrop Combi Dispenser (ThermoFisher Scientific, Waltham, MA). After 23 nL compound or DMSO vehicle was transferred into assay plate by a pintool work station (Kalypsys, San Diego, CA), fluorescence intensities in the assay plates were measured by an Envision (PerkinElmer, Shelton, CT) plate reader using three labels for measuring blue, green and red fluorescence at […] 460, 535 and 590nm respectively.
% is set by controls: 0 for no effect and ±100 for the full control effect.

| Structure (SMILES) | fluorescence, % of fluorescein control | outcome |
| --- | --- | --- |
| OCC(CO)n1cnc(-c2ccc(F)cc2)c1-c1ccnc(Oc2ccccc2)n1 | -0.0619% (inactive) |  |
| CO[C@@H]1[C@@H](OC)[C@H](C)[C@@](O)(CC(=O)O)O[C@H]1[C@H](C)[C@H]1O[C@@]2(CC[C@@](C)([C@H]3CC[C@@](C)([C@@H]4O[C@@H]([C@H]5O[C@](C)(O)[C@H](C)C[C@@H]5C)C[C@@H]4OC4C[C@H](OC)[C@@H](OC)[C@H](C)O4)O3)O2)C[C@H](O)[C@H]1C (stereo not given in full) | 0.0682% [at 46 µM] (inactive) |  |
| COc1ccc(/C=C/C(=O)c2ccc(OC)cc2OC)cc1 | -0.0194% [at 46 µM] (inactive) |  |
| O=C(O)c1ccc(O)cc1O | 0.0105% (inactive) |  |
| COc1cc(NC(C)CCCN)c2ncccc2c1 (stereo not given) | -0.0264% [at 18.6 µM] (inactive) |  |
| CCN(CC)C(=O)/C(C#N)=C/c1cc(O)c(O)c([N+](=O)[O-])c1 | -0.116% [at 46 µM] (inactive) |  |
| CC(=O)OCC(C)C | -0.0849% (inactive) |  |
| Cc1c[nH]c2ccccc12 | -0.006% [at 46 µM] (inactive) |  |
| CCc1ccc(C)cc1 | 0.0226% (inactive) |  |
| Oc1ccc2c(c1)Cc1ccccc1-2 | -0.088% (inactive) |  |
| CC1=CC[C@@]23C[C@@H]1C(C)(C)[C@@H]2CC[C@H]3C | 0.127% (inactive) |  |
| CC(CCc1ccc(O)cc1)NCCc1ccc(O)c(O)c1 (stereo not given) | -0.0137% [at 46 µM] (inactive) |  |
| CC(=O)Oc1cccc(O)c1 | 0.0256% [at 46 µM] (inactive) |  |
| CCCCCCC(O)CCOC(C)=O (stereo not given) | 0.0761% [at 203 µM] (inactive) |  |
| COc1ccc(-c2cc(C(F)F)nn2-c2ccc(S(N)(=O)=O)cc2)cc1F | -0.0072% [at 46 µM] (inactive) |  |
| O=C(O)CNC(=O)c1ccccc1I | 0.0005% [at 46 µM] (inactive) |  |
| O=C1c2ccccc2C(=O)c2c(O)ccc(O)c21 | 0.0007% (inactive) |  |
| O=C(O)CO | 0.0065% (inactive) |  |
| O=C1OC[C@H](Cc2cccc(O)c2)[C@H]1Cc1cccc(O)c1 | -0.0298% [at 46 µM] (inactive) |  |
| CCOC(=O)c1c(N)sc2c1CCN(Cc1ccccc1)C2 | 0.3% [at 46 µM] (inactive) |  |

| Structure (SMILES) | fluorescence, % of fluorescein control | outcome |
| --- | --- | --- |
| Cc1ccc(NC(=O)N(C)C)cc1NC(=O)N(C)C | 0.0123% (inactive) |  |
| CC(=O)C(=O)CC(C)C | 0.0666% (inactive) |  |
| CCC(CO)(CO)CO | -0.0619% [at 95.7 µM] (inactive) |  |
| O=C(O)/C=C/c1ccc(O)c(O)c1 | -0.126% (inactive) |  |
| COc1cc(NCc2ccc3nc(N)nc(N)c3c2C)cc(OC)c1OC | 0.176% [at 46 µM] (inactive) |  |
| Cc1ccc(Cl)cc1N | 0.0032% [at 95.7 µM] (inactive) |  |
| C/C(C=O)=C\c1ccccc1 | -0.113% (inactive) |  |
| CC(C)CC(O)CC(C)C | 0.012% (inactive) |  |
| CCCCCCOC(=O)CCCCC | -0.0289% (inactive) |  |
| O=P(O)(O)Oc1ccccc1 | -0.0077% (inactive) |  |
| CSCC[C@H](NC(=O)[C@H](Cc1c[nH]c2ccccc12)NC(=O)CCNC(=O)OC(C)(C)C)C(=O)N[C@@H](CC(=O)O)C(=O)N[C@@H](Cc1ccccc1)C(N)=O | -0.112% [at 46 µM] (inactive) |  |
| CCCCCCCCCCCC(=O)OCC(O)CO (stereo not given) |  | inactive |
| CCO[Si](C)(CCCOCC1CO1)OCC (stereo not given) | 0.0252% (inactive) |  |
| O=C(O)CCS | 0.0357% [at 95.7 µM] (inactive) |  |
| CNS(=O)(=O)c1cc(C(=O)N2CCC(CCN3C4CCC3CC(n3c(C)nc5ccccc53)C4)(c3cccc(F)c3)CC2)c(Cl)cc1F (stereo not given) | 0.0063% (inactive) |  |
| CNc1c2c(nn1C)CCCC2 | 0.0063% [at 46 µM] (inactive) |  |
| CCN(CC)c1cccc(O)c1 | 0.233% [at 95.7 µM] (inactive) |  |
| Cc1ccccc1S(N)(=O)=O | 0.0062% (inactive) |  |
| CC1=CC[C@@H]2C[C@H]1C2(C)C | 0.0311% [at 18.6 µM] (inactive) |  |
| CSSc1ccoc1C | 0.0436% (inactive) |  |
